Here are results for three molecules from PubChem BioAssay AID2284141 (EPA ToxCast).

The structures appear in SMILES notation. Results filed as inconclusive are left out. Calls of active or inactive are those of the source. The calls were made as follows: active = hit-call score of the fitted dose curve at least 0.9, where 1 is the maximum; inconclusive = response in the unintended direction; inactive = score below 0.9.

Chain of hamster Adenylyl Cyclase, Adcy5 (gene 64532) (Q04400 whole entry, looked up): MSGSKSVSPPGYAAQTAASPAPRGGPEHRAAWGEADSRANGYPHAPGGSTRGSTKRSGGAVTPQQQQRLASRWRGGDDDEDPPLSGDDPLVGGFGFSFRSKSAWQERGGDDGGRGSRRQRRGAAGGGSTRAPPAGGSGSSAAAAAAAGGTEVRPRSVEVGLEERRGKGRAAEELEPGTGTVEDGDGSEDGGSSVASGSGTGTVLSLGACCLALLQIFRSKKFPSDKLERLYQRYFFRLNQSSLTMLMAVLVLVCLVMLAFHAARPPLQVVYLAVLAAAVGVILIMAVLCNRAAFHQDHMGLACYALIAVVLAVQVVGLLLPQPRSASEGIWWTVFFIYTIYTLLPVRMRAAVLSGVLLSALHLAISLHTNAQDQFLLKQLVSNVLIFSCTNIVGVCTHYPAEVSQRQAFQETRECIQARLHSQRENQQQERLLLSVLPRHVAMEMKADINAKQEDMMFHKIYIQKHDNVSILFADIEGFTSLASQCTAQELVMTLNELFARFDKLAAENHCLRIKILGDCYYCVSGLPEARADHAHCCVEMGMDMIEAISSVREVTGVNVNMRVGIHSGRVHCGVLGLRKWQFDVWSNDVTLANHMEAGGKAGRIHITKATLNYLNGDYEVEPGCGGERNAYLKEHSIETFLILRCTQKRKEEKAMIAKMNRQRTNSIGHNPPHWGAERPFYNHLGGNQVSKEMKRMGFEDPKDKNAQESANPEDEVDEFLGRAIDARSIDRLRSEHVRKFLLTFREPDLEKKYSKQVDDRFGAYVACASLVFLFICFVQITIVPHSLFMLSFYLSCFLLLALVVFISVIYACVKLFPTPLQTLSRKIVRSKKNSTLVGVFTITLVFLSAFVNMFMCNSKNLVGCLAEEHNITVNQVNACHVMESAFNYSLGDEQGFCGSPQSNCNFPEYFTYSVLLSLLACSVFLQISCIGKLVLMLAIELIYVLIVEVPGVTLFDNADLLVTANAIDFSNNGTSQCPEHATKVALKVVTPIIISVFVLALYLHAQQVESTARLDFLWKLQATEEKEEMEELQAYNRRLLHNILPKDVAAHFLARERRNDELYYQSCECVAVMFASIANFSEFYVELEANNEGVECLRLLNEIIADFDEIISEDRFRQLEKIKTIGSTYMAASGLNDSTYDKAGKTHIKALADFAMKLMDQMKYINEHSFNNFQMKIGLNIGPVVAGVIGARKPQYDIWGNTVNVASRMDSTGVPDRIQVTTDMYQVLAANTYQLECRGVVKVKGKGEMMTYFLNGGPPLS

The target in the assay is hamster Adenylyl Cyclase, Adcy5 (gene 64532) (UniProt Q04400). Nature of the assay: ERF_FR_ENZ_rACFSK_Antagonist: Eurofins (ERF) Enzymatic LeadHunter Assay for hamster Adenylyl Cyclase Antagonism. As for the experimental part:
ERF_FR_ENZ_rACFSK_Antagonist is a biochemical, single-readout assay that uses extracted gene-proteins in a cell-free assay. Measurements were taken 0.16 hour after chemical dosing in a 96-well plate. See Adenylyl Cyclase Hamster Enzymatic Antagonist Assay, Cerep.ERF_FR_ENZ_rACFSK_Antagonist is an assay component calculated from the ERF_FR_ENZ_rACFSK assay. It is designed to measure enzyme activity using a type of enzyme reporter as detected by fluorescence intensity with HTRF technology.Data from the assay component ERF_FR_ENZ_rACFSK_Antagonist was analyzed at the assay endpoint, ERF_FR_ENZ_rACFSK_Antagonist, in the positive analysis fitting direction relative to DMSO as the negative control and baseline of activity. Using a type of enzyme reporter, loss-of-signal activity can be used to understand changes in binding as they relate to gene ADCY5. To generalize the intended target to other relatable targets, this assay endpoint is annotated to the gpcr intended target family, where the subfamily is adenylyl cyclase.
Hamster cells are incubated for 10 minutes at room temprature. Test Sample Requirements: Minimum for 1) Screen: 60 ul of 10 mM stock -OR- 1 mg (pre-weighed) for 10 uM final testing. 2) Dose Response: 90 ul of 10 mM stock -OR- 1 mg (pre-weighed) for a top concentration at 10 uM.
Broadly, the AC50 is the concentration at which the activity in the assay is half-maximal. With `COc1cccc2c1C(=O)c1c(O)c3c(c(O)c1C2=O)C[C@@](O)(C(=O)CO)C[C@@H]3O[C@H]1C[C@H](N)[C@H](O)[C@H](C)O1`, the AC50 was 2600 nM (active).

`O=C(/C=C/c1ccc(O)cc1)CC(=O)/C=C/c1ccc(O)cc1`: the outcome was inactive.

As to `COc1cc(CCC(=O)CC(=O)CCc2ccc(O)c(OC)c2)ccc1O`, the molecule was called inactive.
